Read-out in assay [1]: TIMP metallopeptidase inhibitor 2 (TIMP2), TIMP2 (gene 7077)
Put plainly: BSK_KF3CT_TIMP2: BioMAP Diversity Plus: KF3CT Assay for TIMP metallopeptidase inhibitor 2 (TIMP2) Biomarker Activity (AID 2283071). The following applies: primary human keratinocytes with fibroblasts; actives raise or lower the signal. The essentials:
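Chemicals were dosed onto human skin primary co-cultures of keratinocytes and foreskin fibroblasts, and TIMP-2 was measured by ELISA after 24 hours. Activity in either direction was fitted relative to DMSO.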

Read-out in assay [2]: Transforming growth factor beta 1 (TGFb1), TGFB1 (gene 7040)
Put plainly: BSK_KF3CT_TGFb1: BioMAP Diversity Plus: KF3CT Assay for Transforming growth factor beta 1 (TGFb1) Biomarker Activity (AID 2283072). The following applies: primary human keratinocytes with fibroblasts; actives raise or lower the signal. The essentials: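 KF3CT co-culture (keratinocytes + fibroblasts), 24 h exposure → TGF-b1 ELISA → bidirectional fit, DMSO = baseline. Parallel SRB total-protein staining (0.1% SRB, 10% TCA fixation, 560 nm) for cytotoxicity.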

Read-out in assay [3]: C-C motif chemokine 2 (Homo sapiens) (UniProt P13500)
Put plainly: BSK_KF3CT_MCP1: BioMAP Diversity Plus: KF3CT Assay for Monocyte Chemoattractant Protein 1 (MCP1/CCL2) Biomarker Activity (AID 2283073). The following applies: primary human keratinocytes with fibroblasts; actives raise or lower the signal. Summed up:
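Human keratinocyte–foreskin fibroblast co-culture; MCP-1 measured by ELISA 24 h after dosing. Bidirectional fit vs DMSO; cytotoxicity tracked by SRB total protein in parallel cultures.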

Read-out in assay [4]: Matrix Metallopeptidase 9 (MMP9), MMP9 (gene 4318)
Put plainly: BSK_KF3CT_MMP9: BioMAP Diversity Plus: KF3CT Assay for Matrix Metallopeptidase 9 (MMP9) Biomarker Activity (AID 2283074).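 On AC50: MMP9 protein level quantified by ELISA in the co-culture.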 The following applies: primary human keratinocytes with fibroblasts; actives raise or lower the signal. Summed up: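 Values come from bidirectional fitting relative to DMSO of MMP-9 levels, which were measured by ELISA. Measurements were taken 24 h after chemical dosing of a keratinocyte and foreskin fibroblast co-culture.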

Read-out in assay [5]: urokinase plasminogen activator (uPA), PLAU (gene 5328)
The assay is described as follows: BSK_KF3CT_uPA: BioMAP Diversity Plus: KF3CT Assay for urokinase plasminogen activator (uPA) Biomarker Activity (AID 2283075). As to conditions: primary human keratinocytes with fibroblasts; actives raise or lower the signal. Summed up:
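Values derive from bidirectional fitting against DMSO controls. Keratinocyte/foreskin fibroblast co-cultures received chemical; 24 h later uPA was detected by ELISA, with SRB total-protein staining in parallel wells for overt cytotoxicity.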

Read-out in assay [6]: CD40, CD40 (gene 958)
The assay is described as follows: BSK_LPS_CD40: BioMAP Diversity Plus: LPS Assay for CD40 Biomarker Activity (AID 2283076). The following applies: primary human HUVEC with PBMC; actives raise or lower the signal. The essentials:
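HUVEC plus PBMC co-culture stimulated with LPS; CD40 quantified by ELISA 24 h after compound dosing. Fitting was bidirectional relative to DMSO. SRB staining of parallel cultures flagged overt cytotoxicity.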

Read-out in assay [7]: E-selectin (Homo sapiens) (UniProt P16581)
Put plainly: BSK_LPS_Eselectin: BioMAP Diversity Plus: LPS Assay for Eselectin Biomarker Activity (AID 2283077). As to conditions: primary human HUVEC with PBMC; actives raise or lower the signal. Summed up:
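Human umbilical vein endothelial cells co-cultured with PBMC under LPS stimulation; cell-surface E-selectin measured by ELISA 24 h after dosing. Change in either direction versus DMSO, with SRB total-protein staining in parallel cultures for cytotoxicity.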

Read-out in assay [8]: Interleukin-8 (IL8), CXCL8 (gene 3576)
The assay is described as follows: BSK_LPS_IL8: BioMAP Diversity Plus: LPS Assay for Interleukin-8 (IL8) Biomarker Activity (AID 2283078). As to conditions: primary human HUVEC with PBMC; actives raise or lower the signal. The essentials:
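Human umbilical vein endothelial cells co-cultured with PBMC, LPS-stimulated, exposed to compound for 24 h. IL-8 quantified by ELISA; fitted in both directions against DMSO, with SRB total-protein staining of parallel cultures for cytotoxicity.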

A short description of assay [9]: BSK_LPS_SRB: Viability Assessment in the BioMAP Diversity Plus: LPS Assay (AID 2283079).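 Further: total protein by sulforhodamine B absorbance as a cytotoxicity measure; measured one day after compound addition; fitted in both directions against DMSO so loss or gain of signal counts.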 The following applies: primary human HUVEC with PBMC. Summed up: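 Co-culture of human umbilical vein endothelial cells and PBMC, read 24 h after dosing. Total protein by 0.1% SRB staining after 10% TCA fixation, absorbance at 560 nm; bidirectional fit against DMSO.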
Read-out in assay [10]: Interleukin-1 alpha (IL1a), IL1A (gene 3552)
Put plainly: BSK_LPS_IL1a: BioMAP Diversity Plus: LPS Assay for Interleukin-1 alpha (IL1a) Biomarker Activity (AID 2283080). The following applies: primary human HUVEC with PBMC; actives raise or lower the signal. Summed up:
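Human umbilical vein endothelial cells co-cultured with PBMC and stimulated with LPS; IL-1a measured by ELISA 24 h after dosing. Bidirectional fitting against DMSO; cytotoxicity checked by SRB staining in parallel cultures.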

Read-out in assay [11]: Monocyte Chemoattractant Protein-1 (MCP1), CCL2 (gene 6347)
Put plainly: BSK_LPS_MCP1: BioMAP Diversity Plus: LPS Assay for Monocyte Chemoattractant Protein-1 (MCP1) Biomarker Activity (AID 2283081).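 On AC50: secreted MCP-1 protein quantified by ELISA in culture supernatant.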 The following applies: primary human HUVEC with PBMC; actives raise or lower the signal. The essentials:
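Human umbilical vein endothelial cells co-cultured with PBMC, LPS-stimulated; secreted MCP-1 measured by ELISA 24 h after compound addition. Bidirectional curve fitting against DMSO baseline; SRB total-protein staining in parallel cultures for cytotoxicity.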

Assay [12] is described as follows: BSK_LPS_PGE2: BioMAP Diversity Plus: LPS Assay for Prostaglandin E2 (PGE2) Biomarker Activity (AID 2283082). The following applies: primary human HUVEC with PBMC; actives raise or lower the signal. The essentials: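 Compounds were added to the LPS co-culture of endothelium and PBMC, and PGE2 was measured by ELISA after 24 h. Responses in either direction were fitted with DMSO as baseline.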

Read-out in assay [13]: Tumor necrosis factor (Homo sapiens) (UniProt P01375)
Put plainly: BSK_LPS_TNFa: BioMAP Diversity Plus: LPS Assay for Tumour Necrosis Factor alpha (TNFa) Biomarker Activity (AID 2283085).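 On AC50: TNFa protein level quantified by ELISA in the co-culture.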 As to conditions: primary human HUVEC with PBMC; actives raise or lower the signal. Summed up: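 Cells (umbilical vein endothelium plus peripheral blood mononuclear cells) were dosed with chemical, incubated 24 h, then TNFa was quantified by ELISA; values derive from bidirectional fitting with DMSO as baseline.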

Read-out in a further assay: CD38, CD38 (gene 952)
Put plainly: BSK_SAg_CD38: BioMAP Diversity Plus: SAg Assay for CD38 Biomarker Activity (AID 2283087). The following applies: primary human HUVEC with PBMC; actives raise or lower the signal. The essentials: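 CD38 quantified by ELISA (fluorescence) in a superantigen-activated endothelial cell–PBMC co-culture at 24 h post-dose. Activity fitted in both directions relative to DMSO; parallel SRB and Alamar Blue cytotoxicity read-outs.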

Read-out in assay [14]: CD40, CD40 (gene 958)
The assay is described as follows: BSK_SAg_CD40: BioMAP Diversity Plus: SAg Assay for CD40 Biomarker Activity (AID 2283088). As to conditions: primary human HUVEC with PBMC; actives raise or lower the signal. The essentials:
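HUVEC plus PBMC co-culture, superantigen-activated, with CD40 read by ELISA 24 h after dosing. Curves fitted in both directions against DMSO. Overt cytotoxicity checked by parallel SRB total-protein staining.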

Read-out in another assay: CD69, CD69 (gene 969)
The assay is described as follows: BSK_SAg_CD69: BioMAP Diversity Plus: SAg Assay for CD69 Biomarker Activity (AID 2283089).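 On AC50: cell surface CD69 protein quantified by ELISA with fluorescence detection.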 The following applies: primary human HUVEC with PBMC; actives raise or lower the signal. Summed up:
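ELISA, fluorescence read-out: CD69 on human umbilical vein endothelial cell + PBMC co-culture, 24 h post-dosing. Gain or loss of signal fitted bidirectionally against DMSO baseline.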

Read-out in assay [15]: Monocyte Chemoattractant Protein-1 (MCP1), CCL2 (gene 6347)
The assay is described as follows: BSK_SAg_MCP1: BioMAP Diversity Plus: SAg Assay for Monocyte Chemoattractant Protein-1 (MCP1) Biomarker Activity (AID 2283090). As to conditions: primary human HUVEC with PBMC; actives raise or lower the signal. The essentials: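 Values derive from bidirectional fitting of ELISA-measured MCP1 against DMSO controls. Readings were taken 24 h after dosing human vascular endothelial cells co-cultured with peripheral blood mononuclear cells under superantigen stimulation.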

Read-out in assay [16]: Tissue Factor, F3 (gene 2152)
The assay is described as follows: BSK_LPS_TissueFactor: BioMAP Diversity Plus: LPS Assay for Tissue Factor Biomarker Activity (AID 2283084). As to conditions: primary human HUVEC with PBMC; actives raise or lower the signal. Summed up: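 Human umbilical vein endothelial cells co-cultured with PBMC were dosed with compound. Cell-surface CD142 was measured by ELISA 24 h later. Activity was fitted bidirectionally against DMSO, with SRB total-protein staining in parallel cultures for cytotoxicity.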

Read-out in assay [17]: Macrophage colony-stimulating factor (MCSF), CSF1 (gene 1435)
The assay is described as follows: BSK_LPS_MCSF: BioMAP Diversity Plus: LPS Assay for Macrophage colony-stimulating factor (MCSF) Biomarker Activity (AID 2283083). As to conditions: primary human HUVEC with PBMC; actives raise or lower the signal. Summed up: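 HUVEC–PBMC co-culture, M-CSF measured by ELISA 24 h after chemical dosing. Fitted in both directions relative to DMSO as negative control; overt cytotoxicity assessed by SRB total-protein staining in parallel cultures.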

Read-out in assay [18]: Vascular cell adhesion molecule 1 (VCAM1), VCAM1 (gene 7412)
Put plainly: BSK_LPS_VCAM1: BioMAP Diversity Plus: LPS Assay for Vascular cell adhesion molecule 1 (VCAM1) Biomarker Activity (AID 2283086). The following applies: primary human HUVEC with PBMC; actives raise or lower the signal. The essentials:
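Cells are dosed in an LPS-stimulated endothelial/mononuclear co-culture and, after 24 h, VCAM-1 is quantified by ELISA. Activity in either direction is fitted relative to the DMSO negative control.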

Usually AC50 stands for the midpoint of the concentration-response curve, whichever way the signal moves.

Activity calls are given as the source filed them. How the source made its calls: active means hit-call score of the fitted dose curve at least 0.9, where 1 is the maximum; inactive means score below 0.9.

Sequence of Tumor necrosis factor (Homo sapiens) (P01375 whole entry, looked up): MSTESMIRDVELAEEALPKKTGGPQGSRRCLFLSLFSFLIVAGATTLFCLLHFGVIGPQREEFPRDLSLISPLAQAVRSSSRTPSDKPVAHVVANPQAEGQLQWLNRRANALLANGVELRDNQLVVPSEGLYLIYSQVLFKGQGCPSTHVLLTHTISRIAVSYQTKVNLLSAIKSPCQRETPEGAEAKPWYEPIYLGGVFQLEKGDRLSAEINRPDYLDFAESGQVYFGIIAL
Sequence of E-selectin (Homo sapiens) (P16581 whole entry, looked up): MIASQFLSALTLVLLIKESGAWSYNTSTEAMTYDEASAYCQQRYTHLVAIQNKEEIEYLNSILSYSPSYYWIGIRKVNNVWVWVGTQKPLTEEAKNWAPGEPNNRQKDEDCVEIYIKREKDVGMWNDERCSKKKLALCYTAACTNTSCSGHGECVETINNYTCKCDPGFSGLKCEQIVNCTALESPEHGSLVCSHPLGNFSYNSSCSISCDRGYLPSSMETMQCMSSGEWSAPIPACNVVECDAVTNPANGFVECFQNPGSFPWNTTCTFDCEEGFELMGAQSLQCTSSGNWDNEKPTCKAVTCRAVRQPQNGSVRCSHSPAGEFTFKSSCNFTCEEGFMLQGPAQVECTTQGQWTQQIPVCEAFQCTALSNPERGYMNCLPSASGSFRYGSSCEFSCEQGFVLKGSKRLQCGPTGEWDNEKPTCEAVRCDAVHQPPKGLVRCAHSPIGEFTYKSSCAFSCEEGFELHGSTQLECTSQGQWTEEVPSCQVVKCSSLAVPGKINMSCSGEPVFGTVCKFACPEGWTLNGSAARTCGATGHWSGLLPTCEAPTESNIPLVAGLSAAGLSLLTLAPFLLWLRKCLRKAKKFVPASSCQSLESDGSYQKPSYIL

As for `CC(C)Nc1ccc(Nc2ccccc2)cc1`, the AC50 in assay [1] is 28.9 µM (active); in [2], 17.3 µM (active); in assay [3], 33.3 µM (active); in [4], 20 µM (active); in [5] it was 31.6 µM (active); with CD40, CD40 (gene 958) [6], 14 µM (active). Besides, the AC50 in assay [7] was 12.9 µM (active); in assay [8], 20 µM (active); in assay [9], 15.8 µM (active); in [10], 9.74 µM (active); in assay [11], 10.1 µM (active); in assay [12], 0.0166 µM (active). Further, the AC50 in assay [13] is 12.7 µM (active); with CD38, CD38 (gene 952), 4.14 µM (active); with CD40, CD40 (gene 958) [14], 13.1 µM (active); with CD69, CD69 (gene 969), 3.37 µM (active); in assay [15], 6.2 µM (active).

Regarding `Cc1ccc(N)cc1N`, the outcome is “inactive” in [1]; “inactive” in [2]; “inactive” in [3]; “inactive” in [4]; “inactive” in [5]; “inactive” with CD40, CD40 (gene 958) [6]. Besides, the outcome in assay [7], in [8], in assay [9], in assay [10], in assay [11] and in assay [12] was inactive. For the same compound, the outcome is “inactive” in assay [16]; “inactive” in assay [13]; “inactive” in the assay with CD38, CD38 (gene 952); “inactive” with CD40, CD40 (gene 958) [14]; “inactive” with CD69, CD69 (gene 969).

Regarding `CC(Cl)(Cl)C(=O)O`, the outcome in [1] is “inactive”; in assay [2], “inactive”; in assay [3] it was “inactive”; in assay [4] it was “inactive”; in assay [5], “inactive”; in the assay with CD40, CD40 (gene 958) [6], “inactive”. Further, the result in assay [7], in assay [8], in assay [9], in assay [10], in [11] and in [12] was inactive. Also, the outcome in assay [17] was “inactive”; in assay [13] it was “inactive”; in the assay with CD38, CD38 (gene 952), “inactive”; with CD40, CD40 (gene 958) [14] it was “inactive”; in the assay with CD69, CD69 (gene 969), “inactive”; in assay [15] it was “inactive”.

With `ClC(Cl)c1ccccc1`, the outcome was “inactive” in [1]; “inactive” in assay [2]; “inactive” in assay [3]; “inactive” in assay [4]; “inactive” in assay [5]; “inactive” with CD40, CD40 (gene 958) [6]. In addition, the result in assay [7], in [8], in [9], in assay [10], in assay [11] and in [17] was inactive. Besides, the outcome was “inactive” in [16]; “inactive” in [13]; “inactive” in [18]; “inactive” with CD38, CD38 (gene 952); “inactive” in the assay with CD40, CD40 (gene 958) [14]; “inactive” with CD69, CD69 (gene 969).
